# Measured values taken from the supplement of paper PMC8728848.
# This excerpt belongs to a sample that is enriched for the strongest signals.
# Columns and labels:
# Assay in all cases: glycan array binding signal (z-score within array); higher = stronger binding
# Details in all cases: glycan notation: IUPAC condensed, linker removed
# [1] = target: Gal(b1-4)GlcNAc(b1-3)Gal(b1-4)GlcNAc(b1-3)Gal(b1-4)GlcNAc(b1-3)Gal(b1-4)GlcNAc(b1-3)Gal(b1-4)GlcNAc(b1-2)Man(a1-3)[Gal(b1-4)GlcNAc(b1-3)Gal(b1-4)GlcNAc(b1-3)Gal(b1-4)GlcNAc(b1-3)Gal(b1-4)GlcNAc(b1-3)Gal(b1-4)GlcNAc(b1-2)Man(a1-6)]Man(b1-4)GlcNAc(b1-4)GlcNAc
# Outline: (§1)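 Glycan array binding is given as a within-array Z-score, which can be read as non-binding when negative. The arrays, 3228 of them, came from the Consortium for Functional Glycomics database and were retained only where the protein sequence was available. Z-scores were averaged across arrays of the same protein sequence at different concentrations or buffers and across linkers.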
# [2] = target: Gal(b1-4)GlcNAc(b1-3)Gal(b1-4)GlcNAc(b1-3)GalNAc
# Outline: as §1
# [3] = target: Gal(b1-4)GlcNAc(b1-3)Gal(b1-4)GlcNAc(b1-3)[Gal(b1-4)GlcNAc(b1-3)Gal(b1-4)GlcNAc(b1-6)]GalNAc
# Outline: as §1
# [4] = target: Gal(b1-4)GlcNAc(b1-3)Gal(b1-4)[Fuc(a1-3)]GlcNAc(b1-3)Gal(b1-4)[Fuc(a1-3)]GlcNAc
# Outline: as §1
# GalNAc(a1-3)GalNAc = target: GalNAc(a1-3)GalNAc
# Outline: as §1
# GalNAc(b1-3)GlcNAc = target: GalNAc(b1-3)GlcNAc
# Outline: as §1
# GalNAc(b1-4)GlcNAc = target: GalNAc(b1-4)GlcNAc
# Outline: as §1
# GalNAc3S(b1-4)GlcNAc3S = target: GalNAc3S(b1-4)GlcNAc3S
# Outline: as §1
# [5] = target: GalNAc3S(b1-4)[Fuc(a1-3)]GlcNAc
# Outline: as §1
# [6] = target: GlcA3S(b1-3)Gal(b1-4)GlcNAc(b1-3)Gal(b1-4)Glc
# Outline: as §1
# [7] = target: GlcNAc(a1-4)Gal(b1-4)GlcNAc
# Outline: as §1
# [8] = target: GlcNAc(a1-4)Gal(b1-4)GlcNAc(b1-3)Gal(b1-4)[Fuc(a1-3)]GlcNAc(b1-3)Gal(b1-4)[Fuc(a1-3)]GlcNAc
# Outline: as §1
# [9] = target: GlcNAc(b1-3)Gal(b1-4)GlcNAc(b1-2)Man(a1-3)[GlcNAc(b1-3)Gal(b1-4)GlcNAc(b1-2)Man(a1-6)]Man(b1-4)GlcNAc(b1-4)[Fuc(a1-6)]GlcNAc
# Outline: as §1
# [10] = target: GlcNAc(b1-3)Gal(b1-4)GlcNAc(b1-2)[GlcNAc(b1-3)Gal(b1-4)GlcNAc(b1-6)]Man(a1-6)[GlcNAc(b1-3)Gal(b1-4)GlcNAc(b1-2)Man(a1-3)]Man(b1-4)GlcNAc(b1-4)GlcNAc
# Outline: as §1
# [11] = target: GlcNAc(b1-3)Gal(b1-4)GlcNAc(b1-3)Gal(b1-4)GlcNAc(b1-2)[GlcNAc(b1-3)Gal(b1-4)GlcNAc(b1-3)Gal(b1-4)GlcNAc(b1-6)]Man(a1-6)[GlcNAc(b1-3)Gal(b1-4)GlcNAc(b1-3)Gal(b1-4)GlcNAc(b1-2)Man(a1-3)]Man(b1-4)GlcNAc(b1-4)[Fuc(a1-6)]GlcNAc
# Outline: as §1
# [12] = target: GlcNAc(b1-3)Gal(b1-4)GlcNAc(b1-3)Gal(b1-4)GlcNAc(b1-3)Gal(b1-4)GlcNAc(b1-3)Gal(b1-4)GlcNAc(b1-2)Man(a1-3)[GlcNAc(b1-3)Gal(b1-4)GlcNAc(b1-3)Gal(b1-4)GlcNAc(b1-3)Gal(b1-4)GlcNAc(b1-3)Gal(b1-4)GlcNAc(b1-2)Man(a1-6)]Man(b1-4)GlcNAc(b1-4)[Fuc(a1-6)]GlcNAc
# Outline: as §1
# [13] = target: Man(a1-2)Man(a1-3)[Man(a1-6)]Man(a1-6)[Man(a1-2)Man(a1-3)]Man(b1-4)GlcNAc(b1-4)GlcNAc
# Outline: as §1
# [14] = target: Man(a1-2)Man(a1-6)[Man(a1-3)]Man(a1-6)[Man(a1-2)Man(a1-2)Man(a1-3)]Man
# Outline: as §1
# Man(a1-6)Man = target: Man(a1-6)Man
# Outline: as §1
# [15] = target: Neu5Ac(a2-3)Gal(b1-3)GalNAc(b1-4)[Neu5Ac(a2-3)]Gal(b1-4)Glc
# Outline: as §1
# [16] = target: Neu5Ac(a2-3)Gal(b1-3)[Fuc(a1-4)]GlcNAc(b1-3)Gal(b1-4)[Fuc(a1-3)]GlcNAc
# Outline: as §1
# [17] = target: Neu5Ac(a2-3)Gal(b1-4)GlcNAc
# Outline: as §1
# [18] = target: Neu5Ac(a2-3)Gal(b1-4)GlcNAc(b1-2)Man(a1-3)[GlcNAc(b1-4)][Neu5Ac(a2-3)Gal(b1-4)GlcNAc(b1-2)Man(a1-6)]Man(b1-4)GlcNAc(b1-4)GlcNAc
# Outline: as §1
# [19] = target: Neu5Ac(a2-3)Gal(b1-4)GlcNAc(b1-2)Man(a1-3)[Neu5Ac(a2-3)Gal(b1-4)GlcNAc(b1-2)Man(a1-6)]Man(b1-4)GlcNAc(b1-4)GlcNAc
# Outline: as §1
# [20] = target: Neu5Ac(a2-3)Gal(b1-4)GlcNAc(b1-2)[Neu5Ac(a2-3)Gal(b1-4)GlcNAc(b1-6)]Man(a1-6)[Neu5Ac(a2-3)Gal(b1-4)GlcNAc(b1-2)Man(a1-3)]Man(b1-4)GlcNAc(b1-4)GlcNAc
# Outline: as §1
# [21] = target: Neu5Ac(a2-3)Gal(b1-4)GlcNAc(b1-3)GalNAc
# Outline: as §1
# [22] = target: Neu5Ac(a2-3)Gal(b1-4)[Fuc(a1-3)]GlcNAc(b1-3)Gal(b1-4)GlcNAc
# Outline: as §1
# [23] = target: Neu5Ac(a2-6)Gal(b1-4)GlcNAc(b1-2)Man(a1-3)Man(b1-4)GlcNAc(b1-4)GlcNAc
# Outline: as §1
# [24] = target: Neu5Ac(a2-6)Gal(b1-4)GlcNAc(b1-2)[Neu5Ac(a2-6)Gal(b1-4)GlcNAc(b1-4)]Man(a1-3)[GlcNAc(b1-4)][Neu5Ac(a2-6)Gal(b1-4)GlcNAc(b1-4)Man(a1-6)]Man(b1-4)GlcNAc(b1-4)GlcNAc
# Outline: as §1
# [25] = target: Neu5Ac(a2-6)Gal(b1-4)GlcNAc(b1-2)[Neu5Ac(a2-6)Gal(b1-4)GlcNAc(b1-6)]Man(a1-6)[Neu5Ac(a2-6)Gal(b1-4)GlcNAc(b1-2)Man(a1-3)][GlcNAc(b1-4)]Man(b1-4)GlcNAc(b1-4)GlcNAc
# Outline: as §1
# [26] = target: Neu5Ac(a2-6)Gal(b1-4)GlcNAc(b1-3)Gal(b1-4)GlcNAc(b1-3)Gal(b1-4)GlcNAc(b1-2)Man(a1-3)[Neu5Ac(a2-6)Gal(b1-4)GlcNAc(b1-3)Gal(b1-4)GlcNAc(b1-3)Gal(b1-4)GlcNAc(b1-2)Man(a1-6)]GalNAc
# Outline: as §1
# [27] = target: Neu5Ac(a2-6)Gal(b1-4)GlcNAc(b1-3)GalNAc
# Outline: as §1
# [28] = target: Neu5Ac(a2-8)Neu5Ac(a2-8)Neu5Ac(a2-3)Gal(b1-4)Glc
# Outline: as §1
binder,measurement,setting,value
GS7807Q-bfa-507-19-507 (Bacteroides fragilis) (protein) ASCNKFDDLNTNPDAATKVTAPMLATKLILNITQQGSAKNFVYHSMLSKQIAWSENASDEQYNLFGRTDFDGYTILTNCQKMVDAANEGDKDSYAALAKFMKAYKLFYKSLEVGDIPYSDALKGEEGVQKPKYDTQKEVMRQVLEDLEEAYTLFSSGSDFDGDPIFGGDTENWKKTVVAFELKVLTHLCKKDTDADLKVKERFARLVSSGSLMTSNADNFQLVYSNKAGQLYPFYYTQNKHSDYLMMSSVIIDNLKKFNDYRMFYYASPAKAQTDKGIKDSEWDAYLSIDPSDSYSNISVLYGKGEFCLANLRYTRVPEGEPLMRLSYAEQNFILAEGAVRGWISEDASTYYKKGIEASMNFIADNTPDKEEYTHGRTITQEYIQEYLAQPVIQLSGDKEKDLEMILLQRYLASFLQHPYDAYYDYRRTGYPVLPINPSTNLNTEKNKIPTRWMYPEAEFSYNPDNANEAVQRQYNGSDDVNKLMWILQ,glycan array binding signal (z-score),[1],-0.15
same,glycan array binding signal (z-score),[2],-0.268
same,glycan array binding signal (z-score),[3],-0.074
same,glycan array binding signal (z-score),[4],-0.174
same,glycan array binding signal (z-score),GalNAc(a1-3)GalNAc,-0.06
same,glycan array binding signal (z-score),GalNAc(b1-3)GlcNAc,-0.454
same,glycan array binding signal (z-score),GalNAc(b1-4)GlcNAc,3.09
same,glycan array binding signal (z-score),GalNAc3S(b1-4)GlcNAc3S,-0.279
same,glycan array binding signal (z-score),[5],-0.654
same,glycan array binding signal (z-score),[6],0.23
same,glycan array binding signal (z-score),[7],-0.604
same,glycan array binding signal (z-score),[8],3.02
same,glycan array binding signal (z-score),[9],2.43
same,glycan array binding signal (z-score),[10],1.65
same,glycan array binding signal (z-score),[11],2.73
same,glycan array binding signal (z-score),[12],-0.41
same,glycan array binding signal (z-score),[13],-0.639
same,glycan array binding signal (z-score),[14],0.113
same,glycan array binding signal (z-score),Man(a1-6)Man,0.531
same,glycan array binding signal (z-score),[15],-0.316
same,glycan array binding signal (z-score),[16],-0.38
same,glycan array binding signal (z-score),[17],-0.496
same,glycan array binding signal (z-score),[18],-0.905
same,glycan array binding signal (z-score),[19],-0.347
same,glycan array binding signal (z-score),[20],1.35
same,glycan array binding signal (z-score),[21],-0.737
same,glycan array binding signal (z-score),[22],-0.425
same,glycan array binding signal (z-score),[23],-0.09
same,glycan array binding signal (z-score),[24],0.481
same,glycan array binding signal (z-score),[25],0.863
same,glycan array binding signal (z-score),[26],3.17
same,glycan array binding signal (z-score),[27],0.841
same,glycan array binding signal (z-score),[28],-0.141
